Counter-ions that a name gives are not always drawn.
Tests used:
Conditions in all cases: treatment time: 24 h
[1] = test system: HepG2-TUBA1B-RELA; experiment: lowest phenotypically active concentration; higher = less potent
In short: (§1)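 The reporter lines, fifteen in total and built by gene editing in A549, HepG2 and WPMY1 cells, used BFP for segmentation alongside GFP and RFP/FusionRed markers. Each was treated at 0.3, 1, 3 or 9 µM for 24 h in four wells and then imaged live, with live-cell features normalised to solvent control wells. Deviation meant ≥3 of 4 wells beyond the 95th percentile of control Euclidean distances; reproducibility meant a median replicate Pearson correlation above the 95th percentile of non-replicates. Only conditions meeting both were scored as phenotypically active.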

[2] = test system: WPMY1-GM130-SQSTM1; experiment: as above
In short: as §1

[3] = test system: A549-ACTB-RAB5A; experiment: phenotypically active (imaging signature differs from DMSO and reproducible) at any of 0.3-9 uM (binary (1 = active, 0 = inactive)); higher = active
In short: as §1

[4] = test system: A549-CANX-COX4; experiment: as above
In short: as §1

[5] = test system: A549-GM130-SQSTM1; experiment: as above
In short: as §1

[6] = test system: A549-TP53BP1-CLTA; experiment: as above
In short: as §1

[7] = test system: A549-TUBA1B-RELA; experiment: as above
In short: as §1

[8] = test system: HepG2-ACTB-RAB5A; experiment: as above
In short: as §1

[9] = test system: HepG2-CANX-COX4; experiment: as above
In short: as §1

[10] = test system: HepG2-GM130-SQSTM1; experiment: as above
In short: as §1

[11] = test system: HepG2-TP53BP1-CLTA; experiment: as above
In short: as §1

[12] = test system: HepG2-TUBA1B-RELA; experiment: as above
In short: as §1

[13] = test system: WPMY1-ACTB-RAB5A; experiment: as above
In short: as §1

[14] = test system: WPMY1-CANX-COX4; experiment: as above
In short: as §1

[15] = test system: WPMY1-GM130-SQSTM1; experiment: as above
In short: as §1

[16] = test system: WPMY1-TP53BP1-CLTA; experiment: as above
In short: as §1

[17] = test system: WPMY1-TUBA1B-RELA; experiment: as above
In short: as §1

[18] = test system: WPMY1-ACTB-RAB5A; experiment: lowest phenotypically active concentration; higher = less potent
In short: as §1

[19] = test system: HepG2-GM130-SQSTM1; experiment: as above
In short: as §1

C#CCN[C@@H]1CCc2ccccc21 [rasagiline]
active: phenotypically active [11] 1 | phenotypically active [12] 1 | phenotypically active [15] 1 | phenotypically active [16] 1
inactive: phenotypically active [3] 0 | phenotypically active [4] 0 | phenotypically active [5] 0 | phenotypically active [6] 0 | phenotypically active [7] 0 | phenotypically active [8] 0 | phenotypically active [9] 0 | phenotypically active [10] 0 | phenotypically active [13] 0 | phenotypically active [14] 0 | phenotypically active [17] 0
9 µM: lowest phenotypically active concentration [1] | lowest phenotypically active concentration [2]

CC(CCc1ccc(O)cc1)NCCc1ccc(O)c(O)c1 (centres undefined) [Dobutamine hydrochloride]
inactive: phenotypically active [3] 0 | phenotypically active [4] 0 | phenotypically active [5] 0 | phenotypically active [6] 0 | phenotypically active [7] 0 | phenotypically active [8] 0 | phenotypically active [9] 0 | phenotypically active [10] 0 | phenotypically active [11] 0 | phenotypically active [12] 0 | phenotypically active [13] 0 | phenotypically active [14] 0 | phenotypically active [16] 0 | phenotypically active [17] 0
active: phenotypically active [15] 1
3 µM: lowest phenotypically active concentration [2]

CNCC(O)c1ccc(OC(=O)C(C)(C)C)c(OC(=O)C(C)(C)C)c1 (centres undefined) [dipivefrine]
active: phenotypically active [15] 1
inactive: phenotypically active [3] 0 | phenotypically active [4] 0 | phenotypically active [5] 0 | phenotypically active [6] 0 | phenotypically active [7] 0 | phenotypically active [8] 0 | phenotypically active [9] 0 | phenotypically active [10] 0 | phenotypically active [11] 0 | phenotypically active [12] 0 | phenotypically active [13] 0 | phenotypically active [14] 0 | phenotypically active [16] 0 | phenotypically active [17] 0
9 µM: lowest phenotypically active concentration [2]

Cn1cnc(N)c2ncnc1-2 [3-Methyladenine]
active: phenotypically active [13] 1
1 µM: lowest phenotypically active concentration [18]
inactive: phenotypically active [3] 0 | phenotypically active [4] 0 | phenotypically active [5] 0 | phenotypically active [6] 0 | phenotypically active [7] 0 | phenotypically active [8] 0 | phenotypically active [9] 0 | phenotypically active [10] 0 | phenotypically active [11] 0 | phenotypically active [12] 0 | phenotypically active [14] 0 | phenotypically active [15] 0 | phenotypically active [16] 0 | phenotypically active [17] 0

COc1ccnc(CS(=O)c2nc3cc(OC(F)F)ccc3[nH]2)c1OC (centres undefined) [pantoprazole]
active: phenotypically active [13] 1
≤ 0.3 µM: lowest phenotypically active concentration [18]
inactive: phenotypically active [3] 0 | phenotypically active [4] 0 | phenotypically active [5] 0 | phenotypically active [6] 0 | phenotypically active [7] 0 | phenotypically active [8] 0 | phenotypically active [9] 0 | phenotypically active [10] 0 | phenotypically active [11] 0 | phenotypically active [12] 0 | phenotypically active [14] 0 | phenotypically active [15] 0 | phenotypically active [16] 0 | phenotypically active [17] 0

O=c1cc(-c2ccc(O)cc2)oc2cc(O)cc(O)c12 [Apigenin]
9 µM: lowest phenotypically active concentration [19] | lowest phenotypically active concentration [1] | lowest phenotypically active concentration [2]
active: phenotypically active [10] 1 | phenotypically active [11] 1 | phenotypically active [12] 1 | phenotypically active [15] 1 | phenotypically active [16] 1 | phenotypically active [17] 1
inactive: phenotypically active [3] 0 | phenotypically active [4] 0 | phenotypically active [5] 0 | phenotypically active [6] 0 | phenotypically active [7] 0 | phenotypically active [8] 0 | phenotypically active [9] 0 | phenotypically active [13] 0 | phenotypically active [14] 0

Cc1cccc(CCN2CCC(C(=O)c3ccc(NS(C)(=O)=O)cc3)CC2)n1
3 µM: lowest phenotypically active concentration [2]
active: phenotypically active [15] 1
inactive: phenotypically active [3] 0 | phenotypically active [4] 0 | phenotypically active [5] 0 | phenotypically active [6] 0 | phenotypically active [7] 0 | phenotypically active [8] 0 | phenotypically active [9] 0 | phenotypically active [10] 0 | phenotypically active [11] 0 | phenotypically active [12] 0 | phenotypically active [13] 0 | phenotypically active [14] 0 | phenotypically active [16] 0 | phenotypically active [17] 0

COC(=O)[C@H]1[C@H]2C[C@H]3c4[nH]c5ccccc5c4CCN3C[C@H]2CC[C@@H]1O [Rauwolscine hydrochloride]
inactive: phenotypically active [3] 0 | phenotypically active [4] 0 | phenotypically active [5] 0 | phenotypically active [6] 0 | phenotypically active [7] 0 | phenotypically active [8] 0 | phenotypically active [9] 0 | phenotypically active [10] 0 | phenotypically active [11] 0 | phenotypically active [12] 0 | phenotypically active [13] 0 | phenotypically active [14] 0 | phenotypically active [16] 0 | phenotypically active [17] 0
active: phenotypically active [15] 1
3 µM: lowest phenotypically active concentration [2]

CNC(=O)c1ccc(C)c(-n2c(C)cc(OCc3ccc(F)cc3F)c(Br)c2=O)c1
1 µM: lowest phenotypically active concentration [18]
active: phenotypically active [13] 1
inactive: phenotypically active [3] 0 | phenotypically active [4] 0 | phenotypically active [5] 0 | phenotypically active [6] 0 | phenotypically active [7] 0 | phenotypically active [8] 0 | phenotypically active [9] 0 | phenotypically active [10] 0 | phenotypically active [11] 0 | phenotypically active [12] 0 | phenotypically active [14] 0 | phenotypically active [15] 0 | phenotypically active [16] 0 | phenotypically active [17] 0

CN/C(=C/[N+](=O)[O-])NCCSCc1csc(CN(C)C)n1 [nizatidine]
active: phenotypically active [11] 1
inactive: phenotypically active [3] 0 | phenotypically active [4] 0 | phenotypically active [5] 0 | phenotypically active [6] 0 | phenotypically active [7] 0 | phenotypically active [8] 0 | phenotypically active [9] 0 | phenotypically active [10] 0 | phenotypically active [12] 0 | phenotypically active [13] 0 | phenotypically active [14] 0 | phenotypically active [15] 0 | phenotypically active [16] 0 | phenotypically active [17] 0

CCOC(=O)c1ccc(N2NC(=O)/C(=C/c3ccc([N+](=O)[O-])o3)C2=O)cc1
9 µM: lowest phenotypically active concentration [2]
active: phenotypically active [14] 1 | phenotypically active [15] 1
inactive: phenotypically active [3] 0 | phenotypically active [4] 0 | phenotypically active [5] 0 | phenotypically active [6] 0 | phenotypically active [7] 0 | phenotypically active [8] 0 | phenotypically active [9] 0 | phenotypically active [10] 0 | phenotypically active [11] 0 | phenotypically active [12] 0 | phenotypically active [13] 0 | phenotypically active [16] 0 | phenotypically active [17] 0

CC(C)C[C@H](NC(=O)OCC1c2ccccc2-c2ccccc21)C(=O)O
inactive: phenotypically active [3] 0 | phenotypically active [4] 0 | phenotypically active [5] 0 | phenotypically active [6] 0 | phenotypically active [7] 0 | phenotypically active [8] 0 | phenotypically active [9] 0 | phenotypically active [10] 0 | phenotypically active [11] 0 | phenotypically active [12] 0 | phenotypically active [14] 0 | phenotypically active [15] 0 | phenotypically active [16] 0 | phenotypically active [17] 0
active: phenotypically active [13] 1
9 µM: lowest phenotypically active concentration [18]
